From PubChem BioAssay (EPA / NIEHS)
Several values for one entry are separate records, joined by “and”; a condition that tells them apart may be missing. Identical values can stand only once. Results filed as inconclusive are left out. Activity calls are given as the source filed them. The calls were made as follows, unless noted: active = hit-call score of the fitted dose curve at least 0.9, where 1 is the maximum; inactive = score below 0.9.

Key:
[1] = CCTE_Shafer_MEA_acute_cross_correlation_area: CCTE's Neural Acute Assay for Area of Cross Correlation, Shafer Lab (AID 2284024);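 also: area under pooled inter-electrode spike cross-correlation near zero lag as percent change from own baseline; curves fitted for loss of cross-correlation area so actives lower synchrony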
Procedure, shortened: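 Extracellular recordings from cultured rat cortical neurons measure network synchrony as cross-correlation area; each well's post-compound value (0.03-40 uM, 40 min) is compared with its own 40 min baseline to give percent change.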

[2] = CCTE_Shafer_MEA_acute_synchrony_index: CCTE's Neural Acute Assay for Synchrony, Shafer Lab (AID 2284027);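 also: network synchrony index of spontaneous spiking in primary rat cortical neurons on MEAs; fitted for loss of signal so actives lower synchrony relative to DMSO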
Procedure, shortened: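 Spontaneous firing of mature rat cortical networks is captured extracellularly on microelectrode arrays at 37 C, with wells needing ≥10 active electrodes. Each compound (0.03-40 uM) is judged by the change in synchrony index from baseline over 40 min.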

[3] = biological target: Estrogen receptor (Homo sapiens) (UniProt P03372); test: CCTE_Deisenroth_AIME_384WELL_LUC_Active: CCTE's 384-well Estrogen Receptor Transactivation Assay with AIME metabolic competence (ERTA luciferase; metabolism positive), Deisenroth Lab (AID 2284030; active = hit-call score of the fitted dose curve at least 0.9, where 1 is the maximum)
Sequence of Estrogen receptor (Homo sapiens) (P03372 whole entry, looked up): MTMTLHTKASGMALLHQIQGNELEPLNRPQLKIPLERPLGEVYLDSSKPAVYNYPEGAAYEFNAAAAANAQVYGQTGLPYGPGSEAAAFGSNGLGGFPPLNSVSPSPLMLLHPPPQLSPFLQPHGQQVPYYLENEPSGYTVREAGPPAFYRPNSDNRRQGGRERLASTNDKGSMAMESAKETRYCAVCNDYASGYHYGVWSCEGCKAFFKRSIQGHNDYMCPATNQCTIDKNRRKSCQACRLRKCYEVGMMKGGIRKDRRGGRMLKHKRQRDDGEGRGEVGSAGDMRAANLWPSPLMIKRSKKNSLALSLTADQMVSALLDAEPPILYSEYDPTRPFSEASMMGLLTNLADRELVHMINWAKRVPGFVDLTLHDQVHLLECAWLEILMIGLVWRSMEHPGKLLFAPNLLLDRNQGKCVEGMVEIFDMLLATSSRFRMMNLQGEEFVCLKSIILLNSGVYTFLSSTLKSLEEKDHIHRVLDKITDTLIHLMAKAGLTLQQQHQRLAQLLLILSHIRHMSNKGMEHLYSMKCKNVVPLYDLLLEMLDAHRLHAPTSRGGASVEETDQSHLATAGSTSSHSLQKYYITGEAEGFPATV
Procedure, shortened: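 Estrogenic luciferase signal in VM7Luc4E2 cells is measured at 24 hour, after chemicals have been preconditioned 2 hours with PB/BNF-induced rat hepatic S9 in alginate. Gain of signal is fitted relative to 17beta-estradiol, across 0.002 - 200 uM.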

[4] = CCTE_Shafer_MEA_dev_firing_rate_mean: CCTE's Neural Network Formation Assay for Mean Firing Rate, Shafer Lab (AID 2284031);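 as to AC50: curve fitted for loss of firing so AC50 reflects decreased mean firing rate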
Procedure, shortened: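 Developing rat cortical networks on MEA plates undergo 12-day compound exposure. Firing frequency, averaged across active electrodes, is integrated as area under the curve over four recording days, referenced to DMSO.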

[5] = CCTE_Shafer_MEA_dev_per_burst_spike_percent: CCTE's Neural Network Formation Assay for Percent of Spikes in a Burst, Shafer Lab (AID 2284032);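 as to AC50: fitted as a decrease in burst spike percentage below DMSO baseline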
Procedure, shortened: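 Rat primary cortical neurons on 16-electrode MEA wells, dosed from plating day 0 for 12 days with renewal on DIV 5 and 9; spikes-in-bursts percentage averaged over bursting electrodes, collapsed as AUC across days 5, 7, 9, 12; loss direction versus DMSO.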

[6] = CCTE_Deisenroth_AIME_384WELL_CTox_Active: Cytotoxicity Assessment (CTOX) in CCTE's 384-well Estrogen Receptor Transactivation Assay with AIME metabolic competence (metabolism positive), Deisenroth Lab (AID 2284037; active = hit-call score of the fitted dose curve at least 0.9, where 1 is the maximum;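 also: chemicals first conditioned 2 h by alginate-bound induced rat liver S9 before cells; activity means signal loss indicating cell death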)
Procedure, shortened: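 Cytotoxicity in VM7Luc4E2 breast cells, 24 hour, measured as protease-substrate fluorescence loss, after 2-hour metabolic conditioning with induced rat hepatic S9 in alginate microspheres. Concentrations 0.002 - 200 uM, 10 points, bidirectional fitting.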

[7] = biological target: Estrogen receptor (Homo sapiens) (UniProt P03372); test: CCTE_Deisenroth_AIME_384WELL_LUC_Inactive: CCTE's 384-well Estrogen Receptor Transactivation Assay without AIME metabolic competence (ERTA luciferase; metabolism negative), Deisenroth Lab (AID 2284038; active = hit-call score of the fitted dose curve at least 0.9, where 1 is the maximum;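 also: VM7Luc4E2 breast cells given medium preincubated 2 h with S9-free microspheres; hits raise estrogen receptor luciferase signal so potencies reflect agonists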)
Procedure, shortened: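 Chemicals (10-point series, 0.002 - 200 uM) were incubated 2 hours with alginate-water microsphere lids lacking S9, then the conditioned medium was transferred to VM7Luc4E2 breast cells for 24 hour. Luciferase induction was read by bioluminescence, fitted upward relative to 17beta-estradiol.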

[8] = CCTE_Deisenroth_AIME_384WELL_CTox_Inactive: Cytotoxicity Assessment (CTOX) in CCTE's 384-well Estrogen Receptor Transactivation Assay without AIME metabolic competence (metabolism negative), Deisenroth Lab (AID 2284039; active = hit-call score of the fitted dose curve at least 0.9, where 1 is the maximum;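 also: cell viability via live-cell protease substrate cleaved to fluorescent probe; cells exposed 24 h to medium preincubated 2 h with alginate-water beads without S9; loss of fluorescence signal means loss of viability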)
Procedure, shortened: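 Fluorescence from a live-cell protease substrate, read after 24 h in VM7Luc4E2 cells, indicated viability. Test medium came from a 2 h AIME step without hepatic S9 (alginate-water microspheres); concentrations spanned 0.002 - 200 uM, single technical replicate per run.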

[9] = CCTE_Shafer_MEA_dev_active_electrodes_number: CCTE's Neural Network Formation Assay for Number of Active Electrodes, Shafer Lab (AID 2284040; active = hit-call score of the fitted dose curve at least 0.9, where 1 is the maximum;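 as to AC50: potency for loss of active electrodes versus DMSO so lower counts are hits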)
Procedure, shortened: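 Rat cortical primary cultures, 1.5 x 10^5 cells/well, PEI-coated MEA, laminin drop. Continuous exposure DIV 0–12; full media/compound change DIV 5, 9. Readout: electrodes with mean firing ≥5 spikes/min; AUC across days; loss vs DMSO.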

[10] = biological target: Estrogen receptor (Homo sapiens) (UniProt P03372); test: CCTE_Deisenroth_AIME_384WELL_LUC_Shift: CCTE's 384-well Estrogen Receptor Transactivation Assay with AIME metabolic competence data shift (ERTA luciferase; difference in metabolism positive and negative), Deisenroth Lab (AID 2284041);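 also: shift is response with S9 minus without S9 so positive means metabolism raised ER signal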
Procedure, shortened: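 Test chemicals (0.002–200 uM, 10-point) were pre-incubated 2 h with alginate microspheres containing phenobarbital/beta-naphthoflavone-induced male Sprague Dawley rat liver S9 or water, then medium was transferred to VM7Luc4E2 cells for 24 h luciferase readout; shift = S9-positive minus S9-negative normalized response.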

[11] = CCTE_Shafer_MEA_dev_bursting_electrodes_number: CCTE's Neural Network Formation Assay for Number of Bursting Electrodes, Shafer Lab (AID 2284043; active = hit-call score of the fitted dose curve at least 0.9, where 1 is the maximum;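 as to AC50: potency is for loss of bursting electrodes relative to DMSO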)
Procedure, shortened: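 Read-out is the per-well number of electrodes bursting at least once every 2 minutes, recorded on days 5, 7, 9 and 12 and collapsed by trapezoidal area under the curve. Cultures were primary rat cortical neurons on MEA plates, treated continuously from plating.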

[12] = CCTE_Shafer_MEA_dev_per_burst_interspike_interval: CCTE's Neural Network Formation Assay for Burst Interspike Interval, Shafer Lab (AID 2284044);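 also: mean spike spacing inside bursts as AUC over recordings on days 5 7 9 12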;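 as to AC50: potency for a decrease of within-burst interspike interval below DMSO level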
Procedure, shortened: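 Spontaneous activity of maturing rat cortical networks is recorded on DIV 5, 7, 9 and 12 under chronic compound exposure beginning at plating. Endpoint: burst interspike interval well-mean, collapsed into trapezoidal AUC and fitted in the negative direction relative to DMSO.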

[13] = CCTE_Shafer_MEA_dev_burst_duration_mean: CCTE's Neural Network Formation Assay for Mean Burst Duration, Shafer Lab (AID 2284045);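 as to AC50: curve fitted for loss meaning shorter burst duration than DMSO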
Procedure, shortened: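 Read-out: average first-to-last-spike interval within single-electrode bursts, averaged over bursting electrodes per well, then summarised as area under the curve across days 5, 7, 9 and 12. Developing rat cortical networks were exposed from day 0.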

[14] = CCTE_Shafer_MEA_dev_interburst_interval_mean: CCTE's Neural Network Formation Assay for Mean Interburst Interval, Shafer Lab (AID 2284046);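 also: well-mean interburst interval of bursting electrodes as AUC over four recording days; curve fitted for decrease in interburst interval relative to DMSO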
Procedure, shortened: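 Network formation assay in primary rat cortical cultures, exposed from DIV 0 to 12. Mean interburst interval per well, integrated as AUC over four recordings.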

[15] = CCTE_Shafer_MEA_dev_inter_network_spike_interval_mean: CCTE's Neural Network Formation Assay for Mean Inter-network Spike Interval, Shafer Lab (AID 2284047);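 as to AC50: potency for a decrease in mean inter-network spike interval below DMSO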
Procedure, shortened: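 Compound was given at plating to primary rat cortical neurons and renewed with full medium changes on DIV 5 and 9. Extracellular activity was recorded on days 5, 7, 9, 12; AUC values were fitted for loss relative to DMSO control.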

[16] = CCTE_Shafer_MEA_dev_network_spike_number: CCTE's Neural Network Formation Assay for Number of Network Spikes, Shafer Lab (AID 2284048);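 also: synchronized bursts across electrodes counted on days 5 7 9 12 and integrated as AUC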;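 as to AC50: fit as a loss of signal meaning fewer network spikes than DMSO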
Procedure, shortened: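 Developing networks of primary rat cortical neurons are treated over 12 days starting at plating, with media and compound fully replaced on DIV 5 and 9. Network spike counts from four recording days are integrated as trapezoidal AUC.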

[17] = biological target: Estrogen receptor (Homo sapiens) (UniProt P03372); test: CCTE_Deisenroth_AIME_96WELL_LUC_Inactive: CCTE's 96-well Estrogen Receptor Transactivation Assay without AIME metabolic competence (ERTA luciferase; metabolism negative), Deisenroth Lab (AID 2284025; active = hit-call score of the fitted dose curve at least 0.9, where 1 is the maximum)
Procedure, shortened: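 VM7Luc4E2 breast cells, luciferase read 24 h after dosing with medium pre-incubated 2 h on alginate-water lids (metabolism negative). 10-point series 0.002–200 uM, single technical replicate, n≥4; fit relative to 17beta-estradiol.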

Measured: AC50

CCC(C)(c1ccc(O)cc1)c1ccc(O)cc1
active: [3] 0.927 µM | [6] 164 µM | [7] 0.206 µM | [8] 189 µM | [9] 4.56 µM | [10] 0.107 µM | [11] 3.23 µM
not listed: [17]
inactive: all other assays above

CO/C=C(/C(=O)OC)c1ccccc1COc1cccc(C(F)(F)F)n1
active: [1] 0.313 µM | [2] 5.76 µM | [4] 272 nM and 453 nM | [5] 822 nM and 381 nM | [9] 229 nM and 493 nM | [11] 203 nM and 323 nM | [12] 594 nM and 761 nM | [13] 231 nM and 490 nM | [14] 534 nM and 582 nM | [15] 364 nM and 752 nM | [16] 179 nM and 398 nM

O=C(O)C(F)(F)C(F)(F)C(F)(F)C(F)(F)C(F)(F)F
inactive: [1] | [2] | [4] | [5] | [12] | [13] | [14] | [15] | [16]

ClC1=C(Cl)[C@]2(Cl)[C@@H]3[C@H]4C[C@H]([C@@H]5O[C@H]45)[C@@H]3[C@@]1(Cl)C2(Cl)Cl
active: [1] 0.0119 µM | [2] 0.0248 µM | [3] 2.76 µM | [10] 1.75 µM
not listed: [6] | [15] | [17]
inactive: all other assays above

ClC1=C(Cl)[C@]2(Cl)[C@@H]3[C@@H]4C[C@@H]([C@H]5O[C@@H]45)[C@@H]3[C@@]1(Cl)C2(Cl)Cl
active: [1] 0.318 µM | [2] 0.117 µM | [4] 8.23 µM | [5] 24.2 µM | [11] 10.2 µM | [12] 4.03 µM | [16] 492 nM
inactive: [13] | [14] | [15]

O=C(N[C@H]1CN2CCC1CC2)c1cc2ccoc2cn1
inactive: [1] | [2] | [3] | [6] | [7] | [8] | [10]

CCC(C)(CC)c1cc(NC(=O)c2c(OC)cccc2OC)on1
inactive: [1] | [2]

c1ccc(-c2ccccc2)cc1
inactive: [1] | [17] | [2] | [6] | [7] | [8]
active: [3] 88 µM | [10] 80.7 µM

C=CC(N)=O
not listed: [3] | [6] | [7] | [8] | [10] | [17]
inactive: all other assays above
